# Results as given in the supplement of paper PMC12494721.
# Counter-ions that a name gives are not always drawn.
# System: Clostridium sporogenes DSM 1664
# Test: growth (OD595) fold change vs plate DMSO controls (fold change (ratio)); higher = more growth
# Settings: incubation time: 27 h, anaerobic, 37 °C
# Method in brief: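 Growth is the fold change relative to the median of plate DMSO controls. Readings came from anaerobic mGAM cultures in 96-well plates grown for 27 h at 37 °C and read at 595 nm. They were blank-subtracted, corrected for compound background with 20 µM compound solutions in water, and converted to OD with a calibration factor of 5. Values are means of 2 biological replicates, and fold changes above 1.5 were set to NA.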
row,Compound,growth
1,CCOC(=O)[N-]c1c[n+](N2CCOCC2)no1 [Molsidomine] (20 µM),0.839
2,CCN(CC)CCOC(=O)C(Cc1cccc2ccccc12)CC1CCCO1 (stereo not given) [Nafronyl oxalate] (20 µM),0.946
3,CCN(CC)CCOC(=O)C1(C2CCCCC2)CCCCC1 [Dicyclomine hydrochloride] (20 µM),0.883
4,CC[C@H]1OC(=O)[C@H](C)[C@@H](O[C@H]2C[C@@](C)(OC)[C@@H](O)[C@H](C)O2)[C@H](C)[C@@H](O[C@@H]2O[C@H](C)C[C@H](N(C)C)[C@H]2O)[C@](C)(O)C[C@@H](C)C(=O)[C@H](C)[C@@H](O)[C@]1(C)O [Erythromycin] (20 µM),0.0078
5,NC(=O)NS(=O)(=O)c1ccc(N)cc1 [Sulfacarbamide] (20 µM),0.977
6,O=c1[nH]cc(F)c(=O)[nH]1 [5-fluorouracil] (20 µM),1.2
7,NC(=O)N/N=C/c1ccc([N+](=O)[O-])o1 [Nitrofural] (20 µM),1.07
8,COC(=O)C1=C(C)NC(C)=C(C(=O)OC2CCCN(Cc3ccccc3)C2)C1c1cccc([N+](=O)[O-])c1 (stereo not given) [Benidipine hydrochloride] (20 µM),1.1
9,CCNC(=O)CCC/C=C\C[C@@H]1[C@@H](/C=C/[C@@H](O)CCc2ccccc2)[C@H](O)C[C@@H]1O [Bimatoprost] (20 µM),1.07
10,CN(Cc1ccc(C(C)(C)C)cc1)Cc1cccc2ccccc12 [Butenafine hydrochloride] (20 µM),1.12
11,CN1CCC(OC(c2ccccc2)c2ccccc2)CC1 [Diphenylpyraline hydrochloride] (20 µM),0.998
12,c1ccc2cc3c(ccc4ccccc43)cc2c1 [Benz[a]anthracene] (20 µM),1.13
13,CC1=C(C(=O)O)N2C(=O)[C@@H](NC(=O)[C@H](N)c3ccccc3)[C@H]2SC1 [Cephalexin monohydrate] (20 µM),0.958
14,CNc1ncnc2c1ncn2[C@@H]1O[C@H](CO)[C@@H](O)[C@H]1O [N6-methyladenosine] (20 µM),1.05
15,Cn1nnc2c(C(N)=O)ncn2c1=O [Temozolomide] (20 µM),1.09
16,CN[C@@H]1[C@H](O[C@H]2[C@H](O[C@H]3[C@H](O)[C@@H](O)[C@H](N=C(N)N)[C@@H](O)[C@@H]3N=C(N)N)O[C@@H](C)[C@]2(O)C=O)O[C@@H](CO)[C@H](O)[C@H]1O [Streptomycin sulfate] (20 µM),0.95
17,CC(C)Oc1ccc2c(=O)c(-c3ccccc3)coc2c1 [Ipriflavone] (20 µM),0.986
18,CC[C@@H]1C(=O)OC[C@@H]1Cc1cncn1C [Pilocarpine nitrate] (20 µM),1.03
19,COC(=O)[C@@H]1[C@H]2C[C@H]3c4[nH]c5ccccc5c4CCN3C[C@@H]2CC[C@@H]1O [Yohimbine hydrochloride] (20 µM),1.02
20,CC(=O)N1CCN(c2ccc(OCC3COC(Cn4ccnc4)(c4ccc(Cl)cc4Cl)O3)cc2)CC1 (stereo not given) [Ketoconazole] (20 µM),1.17
21,CN1C(C(=O)Nc2ccccn2)=C(O)c2ccccc2S1(=O)=O [Piroxicam] (20 µM),1.07
22,NS(=O)(=O)c1cc2c(cc1Cl)NC(Cc1ccccc1)NS2(=O)=O (stereo not given) [Benzylhydrochlorothiazide] (20 µM),1.04
23,Cc1cc2c(cc1S(N)(=O)=O)S(=O)(=O)CCC2 [Meticrane] (20 µM),0.974
24,OC[C@@H](O)[C@@H](O)[C@@H](O)[C@@H](O)CO [Allitol] (50 µM),0.907
25,Cc1c(N(C)C)c(=O)n(-c2ccccc2)n1C [Amidopyrine] (20 µM),0.923
